From PubChem BioAssay (EPA / NIEHS)
Calls of active or inactive are those of the source. How the source made its calls: active means hit-call score of the fitted dose curve at least 0.9, where 1 is the maximum; inactive means score below 0.9.

Assay: ATG_GRE_CIS: Attagene CIS-FACTORIAL HepG2 Assay for human Glucocorticoid Response Elements (GRE) (AID 2282947)
Conditions: HepG2 GRE cis-reporter, Attagene multiplex mRNA; actives raise or lower the signal
Description: ATG_CIS is a cell-based, multiplexed-readout assay that uses HepG2, a human liver cell line, with measurements taken at 24 hours after chemical dosing in a 24-well plate.ATG_GRE_CIS is one of 52 assay component(s) measured or calculated from the ATG_CIS assay. It is designed to make measurements of mRNA induction, a form of inducible reporter, as detected with fluorescence intensity signals by Reverse transcription polymerase chain reaction (RT-PCR) and Capillary electrophoresis technology.Data from the assay component ATG_GRE_CIS was analyzed into 1 assay endpoint. This assay endpoint, ATG_GRE_CIS, was analyzed with bidirectional fitting relative to DMSO as the negative control and baseline of activity. Using a type of inducible reporter, measures of mRNA for gain or loss-of-signal activity can be used to understand the reporter gene at the transcription factor-level as they relate to the gene NR3C1. Furthermore, this assay endpoint can be referred to as a primary readout, because this assay has produced multiple assay endpoints where this one serves a reporter gene function. To generalize the intended target to other relatable targets, this assay endpoint is annotated to the nuclear receptor intended target family, where the subfamily is steroidal.
Human liver HepG2 cells are transiently transfected with multiple reporter transcription units (MRTUs) in 6-well plates using FuGene 6 reagent (Roche; 3 ml FuGene/1 mg DNA). The MRTU constructs are regulated by a cis-regulating element (promoter). […] A major difference between the CIS and TRANS system is that in CIS activities of endogenous TFs are measured, whereas the TRANS assay evaluates changes in activities of exogenous, chimeric NR-Gal4 proteins. […] At the end of 24 hour incubation, total RNA was isolated using TriZol reagent (Invitrogen). The isolated RNA is then reverse-transcribed using oligo(dT) primer and Mo-MLV reverse transcriptase (Invitrogen) with DNAse I (Ambion) treatment for 30 min. The one-tenth of the produced cDNA was amplified by PCR using Taq DNA polymerase (Invitrogen) and two reporter sequence-specific primers. The PCR products were fluorescently labeled by primer extension with 6-arboxyfluorescein (6-FAM) 5'-labeled reporter sequence-specific primer (2 min at 95 C, 20 s at 68 C and 10 min at 72 C) and these products were digested with 5U of HpaI (New England Biolabs) for 2h at 37 C. The fragments were purified using Qiaquick PCR columns (Qiagen), analyzed on an ABI 3130xL genetic analyzer (Applied Biosystems) with peak positions identified by using a set of X-rhodamine (ROX)-labeled MapMarker1000 molecular weight standards (BioVentures). The raw capillary electrophoresis data was processed using Attagraph software (Attagene).

outcome, inactive:
CC(=O)OC(C)C
CCOC(=O)[C@H](C)O
C=COCCCC
CC(=O)c1ccc2c(c1)CCCC2
O=C1CCCC1
Cc1ccc(C2OC[C@@H]3OC(c4ccc(C)cc4)O[C@H]([C@H](O)CO)[C@@H]3O2)cc1 (stereo not given in full)
C=CC(=O)OCCOC1C2CCC1C1CC=CC12 (stereo not given)
CC(=O)OC1C2(C)CCC(C2)C1(C)C (stereo not given)
OCCc1ccncc1
O=C(OCC1CCC2OC2C1)C1CCC2OC2C1 (stereo not given)
CC(=O)CC(N)=O
CCCCC/C=C\CCC=O
CCc1ccc2c(c1)C(=O)c1ccccc1C2=O
CC[C@H]1OC(=O)[C@H](C)[C@@H](O[C@H]2C[C@@](C)(OC)[C@@H](O)[C@H](C)O2)[C@H](C)[C@@H](O[C@@H]2O[C@H](C)C[C@H](N(C)C)[C@H]2O)[C@](C)(O)C[C@@H](C)C(=NOCOCCOC)[C@H](C)[C@@H](O)[C@]1(C)O
CC(C)c1ccc2c(c1)CC[C@H]1[C@](C)(CN)CCC[C@]21C
CC(=O)Nc1ccc2c(c1)Cc1cc(NC(C)=O)ccc1-2
CC1=NC(C)OC1C (stereo not given)
CCCCCCCC(C)=O
O=Cc1ccc(CO)o1
NC(=O)C1CO1 (stereo not given)
CCC(C)OC(=O)c1ccc(O)cc1 (stereo not given)
COC(=O)C1=C(C)NC(C)=C(C(=O)OCC(C)C)C1c1ccccc1[N+](=O)[O-] (stereo not given)
O=c1c2ccccc2oc2ccccc12
CCCCCCC(O)CO (stereo not given)
CCCCCCCCCCCCCOP(=O)(O)O
Nc1ccc(Oc2ccc(N)c(N)c2)cc1
CCCCCc1ccc(Cl)cc1
CC(=O)C=CC1C(C)=CCC(C)C1(C)C (stereo not given)
COCC(C)N (stereo not given)
Nc1nc2ccccc2[nH]1
Nc1ccc(N)c(Cl)c1
CCCCCCCCCCOC(C)=O
C=C1[C@H]2CC[C@@H]3[C@H]2C(C)(C)CCC[C@]13C
O=C(C(Cl)Cl)N1CCOC12CCCCC2
COc1ccc(C(Cl)=C(c2ccc(OC)cc2)c2ccc(OC)cc2)cc1
O=C(Nc1cccc(C(F)(F)F)c1)c1cc(Br)cc(Br)c1O
COC(=O)/C=C\C(=O)O
COc1c2ccoc2cc2oc(=O)ccc12
COc1ccc(-c2coc3cc(O)ccc3c2=O)cc1
COc1ccc(NC(C)=O)cc1N
